# Data taken from ChEMBL document CHEMBL1961873, “Compounds: GSK PKIS; Assays: Nanosyn kinase panel” (2012).
# Experiments:
# [1] = biological target: Casein kinase I isoform gamma-2 (Homo sapiens) (UniProt P78368); details: at 1 µM
# [2] = biological target: Casein kinase I isoform gamma-3 (Homo sapiens) (UniProt Q9Y6M4); details: at 0.1 µM
# [3] = biological target: Casein kinase I isoform gamma-3 (Homo sapiens) (UniProt Q9Y6M4); details: at 1 µM
# [4] = biological target: Cyclin-dependent kinase 1 (Homo sapiens) (UniProt P06493); details: at 0.1 µM
# Cyclin-dependent kinase 1 (Homo sapiens), sequence (P06493 whole entry, looked up): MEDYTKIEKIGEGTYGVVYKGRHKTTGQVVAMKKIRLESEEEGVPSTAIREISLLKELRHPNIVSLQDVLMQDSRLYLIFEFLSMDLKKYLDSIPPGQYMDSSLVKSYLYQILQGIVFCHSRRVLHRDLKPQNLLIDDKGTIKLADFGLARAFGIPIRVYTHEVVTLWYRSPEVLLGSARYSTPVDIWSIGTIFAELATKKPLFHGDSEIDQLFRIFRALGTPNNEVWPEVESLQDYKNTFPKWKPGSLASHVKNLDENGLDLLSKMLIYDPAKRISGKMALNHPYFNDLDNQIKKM
# [5] = biological target: Cyclin-dependent kinase 1 (Homo sapiens) (UniProt P06493); details: at 1 µM
# [6] = biological target: Cyclin-dependent kinase 2 (Homo sapiens) (UniProt P24941); details: at 0.1 µM
# [7] = biological target: Cyclin-dependent kinase 2 (Homo sapiens) (UniProt P24941); details: at 1 µM
# [8] = biological target: Cyclin-dependent kinase 2 (Homo sapiens) (UniProt P24941); details: at 0.1 µM; remark: listed apart in the source
# [9] = biological target: Cyclin-dependent kinase 2 (Homo sapiens) (UniProt P24941); details: at 1 µM; remark: listed apart in the source
# [10] = biological target: CDK3/Cyclin E (Homo sapiens) (UniProt P24864+Q00526); details: at 0.1 µM;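 note: reported percentages are mean inhibition values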
# CDK3/Cyclin E (Homo sapiens), sequence (P24864 whole entry, looked up): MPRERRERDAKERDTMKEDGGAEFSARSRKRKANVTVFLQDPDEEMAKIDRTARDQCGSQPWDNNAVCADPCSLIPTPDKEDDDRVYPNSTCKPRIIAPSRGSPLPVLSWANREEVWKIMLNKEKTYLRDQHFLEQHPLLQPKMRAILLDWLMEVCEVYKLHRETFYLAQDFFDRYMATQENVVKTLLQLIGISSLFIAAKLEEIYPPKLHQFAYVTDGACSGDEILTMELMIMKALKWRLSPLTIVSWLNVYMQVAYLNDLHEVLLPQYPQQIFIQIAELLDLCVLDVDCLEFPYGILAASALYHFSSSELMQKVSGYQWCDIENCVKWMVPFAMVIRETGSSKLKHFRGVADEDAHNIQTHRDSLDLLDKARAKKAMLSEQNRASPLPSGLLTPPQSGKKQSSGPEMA
# CDK3/Cyclin E (Homo sapiens), sequence (Q00526 whole entry, looked up): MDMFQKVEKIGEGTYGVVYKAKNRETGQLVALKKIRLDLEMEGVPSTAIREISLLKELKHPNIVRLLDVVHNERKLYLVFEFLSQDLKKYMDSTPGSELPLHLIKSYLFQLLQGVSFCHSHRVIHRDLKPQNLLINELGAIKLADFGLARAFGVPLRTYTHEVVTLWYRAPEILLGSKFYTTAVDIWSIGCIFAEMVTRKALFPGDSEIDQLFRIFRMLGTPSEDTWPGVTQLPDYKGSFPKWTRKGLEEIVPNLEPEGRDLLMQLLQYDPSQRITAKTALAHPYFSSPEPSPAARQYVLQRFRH
# Casein kinase I isoform gamma-2 (Homo sapiens), sequence (P78368 whole entry, looked up, canonical isoform): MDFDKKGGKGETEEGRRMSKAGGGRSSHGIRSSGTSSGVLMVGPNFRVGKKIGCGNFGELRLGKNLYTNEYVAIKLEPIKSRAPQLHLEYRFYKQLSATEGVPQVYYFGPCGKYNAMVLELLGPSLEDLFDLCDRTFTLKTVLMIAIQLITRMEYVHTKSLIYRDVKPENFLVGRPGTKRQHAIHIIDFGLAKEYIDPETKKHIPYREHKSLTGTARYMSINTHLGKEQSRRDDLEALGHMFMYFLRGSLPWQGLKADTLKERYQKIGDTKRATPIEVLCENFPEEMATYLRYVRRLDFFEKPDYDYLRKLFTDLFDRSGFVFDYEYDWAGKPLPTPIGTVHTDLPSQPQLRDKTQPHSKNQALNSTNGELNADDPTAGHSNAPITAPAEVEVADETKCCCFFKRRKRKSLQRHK
# Casein kinase I isoform gamma-3 (Homo sapiens), sequence (Q9Y6M4 whole entry, looked up, canonical isoform): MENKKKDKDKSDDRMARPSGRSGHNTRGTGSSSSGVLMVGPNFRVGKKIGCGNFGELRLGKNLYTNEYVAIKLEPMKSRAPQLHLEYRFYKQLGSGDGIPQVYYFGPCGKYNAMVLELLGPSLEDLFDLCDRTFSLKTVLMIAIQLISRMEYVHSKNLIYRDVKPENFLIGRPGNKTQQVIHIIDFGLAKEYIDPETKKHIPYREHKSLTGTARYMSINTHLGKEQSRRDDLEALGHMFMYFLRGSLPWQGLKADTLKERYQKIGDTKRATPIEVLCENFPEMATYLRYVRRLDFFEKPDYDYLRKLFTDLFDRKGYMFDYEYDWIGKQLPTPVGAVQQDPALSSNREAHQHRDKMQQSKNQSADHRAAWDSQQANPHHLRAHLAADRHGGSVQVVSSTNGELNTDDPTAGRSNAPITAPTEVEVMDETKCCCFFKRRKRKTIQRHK
Structure (SMILES),inhibition [1] [%],inhibition [2] [%],inhibition [3] [%],inhibition [4] [%],inhibition [5] [%],inhibition [6] [%],inhibition [7] [%],inhibition [8] [%],inhibition [9] [%],inhibition [10] [%]
Nc1nccc(-c2c(-c3ccc(F)cc3)ncn2C2CCC(O)CC2)n1 (stereo not given),3.41,-1.07,10.8,0.17,5.68,-0.46,-4.73,0.06,1.24,-1
C[C@@H](Oc1cc(-n2cnc3ccc(OC4CCN(C)CC4)cc32)sc1C(N)=O)c1ccccc1Cl,-0.19,-1.77,-4.38,-1.71,-2.15,-1.38,-0.94,-0.63,2.09,-3.54
NS(=O)(=O)c1ccc(N/N=C2\C(=O)Nc3ccc(C(=O)NCCCn4ccnc4)cc32)cc1,9.42,5.52,12.9,20.5,66.7,97.4,97.9,65,82.4,27.8
O=C(Nc1n[nH]c2cc(-c3cc(F)ccc3F)ccc12)C1CC1,3.38,1.27,2.99,1.12,7.47,2.01,17.3,2.48,11.6,2.32
COc1cc(N2CCN(C(C)C)CC2)ccc1Nc1nc(Nc2ccc(F)cc2C(=O)NC[C@@H](O)CO)c2cc[nH]c2n1,15.6,2.74,31.8,-2.84,-2.45,-1.75,4.45,0.16,0.53,3.35
CN(C)CCOc1ccc(-c2cc(-c3ccc4c(c3)CCC4=NO)c(-c3ccncc3)o2)cc1,-0.77,-0.76,-0.08,0.53,1.85,-0.07,0.53,-0.38,0.33,-2.82
O=C(NCC1CC1)c1ccc(-c2cccc(C(=O)NC3CC3)c2)cc1,2.47,0.19,2.3,-0.46,1.27,1.17,9.03,2.3,2.72,-0.72
O=C1Nc2ccc(I)cc2C1=Cc1cc(Br)c(O)c(Br)c1,6.34,3.79,3.16,2.76,1.43,4.61,3.86,1.77,3.35,-4.12
FC(F)(F)c1cccc(Nc2nccc(-c3cnn4nc(-c5ccccc5)ccc34)n2)c1,2.62,1.84,2.44,0.56,4.07,1.41,13.5,3.41,26.4,-1.25
NC(=O)Cc1ccccc1Oc1nccc(-c2c(-c3ccc(F)cc3)ncn2C2CCNCC2)n1,10.5,3.98,8.65,-0.31,-0.43,1.15,2,1.82,2.1,2.95
CCS(=O)(=O)c1ccc(OC)c(Nc2ncc(-c3ccccc3Cl)o2)c1,1.51,-0.55,0.35,0.87,0.32,0.49,3.52,-0.35,1.49,-7.09
C/C(Nc1ccc(S(N)(=O)=O)cc1)=C1/C(=O)Nc2ccccc21,18.7,-1.23,19.1,0.68,14.5,7.75,56,8.8,48.1,9.17
COc1cc(C)c(N(C)C(=O)CN(C)C)cc1Nc1nc(Nc2cccc(F)c2C(N)=O)c2cc[nH]c2n1,10.4,-0.15,26.6,-4.66,-4.18,-3.41,1.23,-2.41,-2.88,-0.03
COc1ccc2ncn(-c3cc(O[C@H](C)c4ccccc4Cl)c(C(N)=O)s3)c2c1,0.41,-0.98,-2.81,-3.45,-2.45,-2.63,-1.27,-1.28,1.93,-2.44
NC(=O)c1cc(-c2ccncc2)cc(-c2ccccc2)c1N,4.95,4.56,4.47,-0.45,1.56,2.79,5.38,4.07,3.97,4.6
NC(=O)c1ccc(Oc2nccc(-c3c(-c4ccc(F)cc4)ncn3C3CCNCC3)n2)cc1,7.07,4.74,9.02,3.25,1.41,3.34,3.6,3.03,4.26,-3.59
COc1ccc(C2=C(N3CCc4ccccc43)C(=O)NC2=O)cc1,4.63,1.81,3.33,1.56,3.2,3.48,3.47,4.49,6.31,3.69

Structure (SMILES),inhibition [1] [%],inhibition [2] [%],inhibition [3] [%],inhibition [4] [%],inhibition [5] [%],inhibition [6] [%],inhibition [7] [%],inhibition [8] [%],inhibition [9] [%],inhibition [10] [%]
O=C(Nc1ccc(Oc2ccc3[nH]c(NC(=O)c4ccccc4)nc3c2)cc1)Nc1cc(C(F)(F)F)ccc1F,2.09,1.5,2.93,0.28,3.27,0.68,4.24,2.28,4.67,1.65
Fc1ccc(-c2nc3n(c2-c2ccncc2)CCS3)cc1,4.78,0.7,8.82,-2.26,-3.55,-1.04,1.08,0.41,0.29,4.27
COc1cc2ncn(-c3cc(OCc4ccccc4C(F)(F)F)c(C(C)=O)s3)c2cc1OC,3.62,2.1,2.97,0.91,2.22,0.94,2.63,2.2,3.96,-1.43
COc1cccc(-n2cnc3c(N/N=C/c4ccncc4)ncnc32)c1,-5.36,-3.39,-3.3,-3.5,0.55,-3.99,8.02,-3.22,-2.32,-0.66
CCS(=O)(=O)c1ccc(OC)c(Nc2ncc(-c3cccc(-c4ccccc4F)c3)o2)c1,-0.35,0.39,0.12,0.67,2.37,1.76,7.78,0.27,3.78,0.64
Cc1ccc(NC(=O)c2ccoc2)cc1-c1ccc(C(=O)NCC2CC2)cc1,3.57,2.63,2.71,1.06,1.75,-0.08,1.04,0.91,3.1,-0.03
COc1cc2ncn(-c3cc(OCCc4ccccc4)c(C(N)=O)s3)c2cc1OC,7.82,2.44,6.34,0.36,1.62,0.55,3.19,2.3,5.22,1.71
Clc1ccc(CNc2nccc(-c3cnn4ncccc34)n2)cc1,12,-0.98,12.9,7.01,36.3,4.06,17.6,4.31,21.5,3.02
N#Cc1ccc(Oc2nccc(-c3c(-c4ccc(F)cc4)ncn3C3CCNCC3)n2)cc1,5.15,1.83,5.34,0.28,1.02,0.77,1.99,1.81,2.89,-1.88
COc1cc(Nc2ncc(-c3ccccc3)o2)cc(OC)c1OC,-0.69,-0.27,-0.18,0.44,6.1,0.56,9.21,0.79,6.45,0.2
Fc1ccc(-c2ncn(C3CCNCC3)c2-c2ccnc(Oc3ccc(F)c(F)c3)n2)cc1,1.91,-0.68,1.74,-1.46,2.42,-1.17,-0.54,3.33,6.4,-1.06
CN(C)CCCNc1nccc(-c2c(-c3ccc(F)cc3)nn3cc(C(F)(F)F)ccc23)n1,-1.02,-3.53,-1.67,-1.9,1.74,-2.76,3.18,-2.39,1.3,0.59
Fc1ccc(-c2ncn(C3CCNCC3)c2-c2ccnc(Oc3ccc(Oc4ccccc4)cc3)n2)cc1,14.6,7.8,26.3,1.88,2.92,3.49,4.28,2.95,4.3,-3.73
Cc1ccc(C(=O)NC2CCC2)cc1-c1ccc(C(=O)NCC2CC2)cc1,2.95,2.2,2.4,0.42,1.39,2.38,0.45,2.25,3.3,2.79
COc1ccc2cc(-c3c(-c4ccncc4)nc(-c4ccc([S+](C)[O-])cc4C)n3C)ccc2c1 (stereo not given),-0.3,-1.01,-1.93,0.98,3.25,0.63,-1.45,1.09,1.29,-1.08
NCc1ccc(-n2c(-c3nonc3N)nc3cnccc32)cc1,7.87,2.05,10.7,3.12,10.5,5.13,30.4,10.1,31.4,6.87
Fc1ccc(-c2c(-c3ccncc3)nc3n2CCS3)cc1,-0.73,-3.04,-1.19,-4.51,-4.05,-1.82,-3.21,-1.42,0.06,2.29
